# Results filed as inconclusive are left out. Where a structure was tested more than once in an assay, its records may differ in their call. Active and inactive are the calls of the source. How the source made its calls, unless noted: active means hit-call score of the fitted dose curve at least 0.9, where 1 is the maximum; inconclusive means response in the unintended direction; inactive means score below 0.9.
# How the values were obtained:
# [1] = molecular target: human Peroxisome Proliferator-activated Receptor delta (PPARd), PPARD (gene 5467) (UniProt Q03181); assay: ATG_PPARd_TRANS: Attagene TRANS-FACTORIAL HepG2 Assay for human Peroxisome Proliferator-activated Receptor delta (PPARd) (AID 2283002)
# Sequence of human Peroxisome Proliferator-activated Receptor delta (PPARd), PPARD (gene 5467) (Q03181 whole entry, looked up, the tested form may be a part): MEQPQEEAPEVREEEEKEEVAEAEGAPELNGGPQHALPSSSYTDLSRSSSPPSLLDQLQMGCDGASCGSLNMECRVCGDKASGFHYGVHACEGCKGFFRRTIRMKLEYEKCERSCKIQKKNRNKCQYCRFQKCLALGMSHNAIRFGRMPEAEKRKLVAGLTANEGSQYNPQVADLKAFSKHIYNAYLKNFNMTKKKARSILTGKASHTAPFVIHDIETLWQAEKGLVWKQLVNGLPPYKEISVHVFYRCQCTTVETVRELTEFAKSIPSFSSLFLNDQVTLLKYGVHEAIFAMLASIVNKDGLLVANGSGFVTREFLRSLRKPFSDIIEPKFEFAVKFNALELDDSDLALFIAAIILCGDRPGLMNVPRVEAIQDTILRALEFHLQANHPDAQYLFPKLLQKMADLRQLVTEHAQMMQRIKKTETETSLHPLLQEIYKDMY
# In short: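 Read-out: reporter mRNA induction, quantified by fluorescent RT-PCR products resolved by capillary electrophoresis. Human HepG2 liver cells carried transiently transfected Gal4-UAS reporter constructs with chimeric NR-Gal4 fusions. Cells were dosed for 24 h; DMSO served as baseline.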
# [2] = read-out: Intercellular Adhesion Molecule 1 (ICAM1), ICAM1 (gene 3383); assay: BSK_3C_ICAM1: BioMAP Diversity Plus: 3C Assay for Intercellular Adhesion Molecule 1 (ICAM1) Biomarker Activity (AID 2283003; active means hit-call score of the fitted dose curve at least 0.9, where 1 is the maximum; inactive means score below 0.9); conditions: primary human endothelial cells (HUVEC); actives raise or lower the signal
# In short: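 Primary human umbilical vein endothelial cells in the BioMAP 3C system were exposed to chemicals for 24 h, then ICAM-1 was quantified by ELISA. Activity was fitted bidirectionally against the DMSO negative control baseline.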
# [3] = molecular target: Retinoic acid receptor alpha (Homo sapiens) (UniProt P10276); assay: ATG_RARa_TRANS: Attagene TRANS-FACTORIAL HepG2 Assay for human Retinoic Acid Receptor alpha (RARa) (AID 2283005);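 on AC50: potency for increased reporter signal meaning RARa activation over DMSO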
# Sequence of Retinoic acid receptor alpha (Homo sapiens) (P10276 whole entry, looked up, the tested form may be a part): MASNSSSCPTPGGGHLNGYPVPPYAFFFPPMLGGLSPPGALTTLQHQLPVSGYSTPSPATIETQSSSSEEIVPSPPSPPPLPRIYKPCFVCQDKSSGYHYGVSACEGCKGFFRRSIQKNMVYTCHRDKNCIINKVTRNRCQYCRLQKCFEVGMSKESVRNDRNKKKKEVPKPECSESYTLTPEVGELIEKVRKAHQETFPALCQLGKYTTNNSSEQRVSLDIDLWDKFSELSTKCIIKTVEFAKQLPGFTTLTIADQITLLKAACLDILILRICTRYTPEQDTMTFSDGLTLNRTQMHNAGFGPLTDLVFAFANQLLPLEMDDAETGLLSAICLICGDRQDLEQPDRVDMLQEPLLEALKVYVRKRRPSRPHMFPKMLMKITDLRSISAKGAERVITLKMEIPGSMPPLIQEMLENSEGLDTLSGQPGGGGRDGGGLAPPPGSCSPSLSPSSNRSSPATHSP
# In short: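 HepG2 transiently transfected with multiplex GAL4-UAS reporter units including a human RARa–GAL4 chimera; 24 h compound exposure. Reporter mRNA quantified by RT-PCR, 6-FAM labeling and capillary electrophoresis; gain of signal versus DMSO.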
# [4] = BSK_3C_Proliferation: Cell Proliferation Assessment in the BioMAP Diversity Plus: 3C Assay (AID 2283006; active means hit-call score of the fitted dose curve at least 0.9, where 1 is the maximum; inactive means score below 0.9;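 on AC50: potency may reflect either rise or fall in cell number versus DMSO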); conditions: primary human endothelial cells (HUVEC)
# In short: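 Human umbilical vein endothelial cells were grown sub-confluent and exposed to chemical for 48 h, then fixed with 10% TCA and stained with 0.1% sulforhodamine B; absorbance at 560 nm gave relative cell number, fitted bidirectionally against DMSO baseline.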
# [5] = molecular target: Peroxisome proliferator-activated receptor gamma (Homo sapiens) (UniProt P37231); assay: ATG_PPARg_TRANS: Attagene TRANS-FACTORIAL HepG2 Assay for human Peroxisome Proliferator-activated Receptor-gamma (PPARg) (AID 2283007)
# Sequence of Peroxisome proliferator-activated receptor gamma (Homo sapiens) (P37231 whole entry, looked up, the tested form may be a part): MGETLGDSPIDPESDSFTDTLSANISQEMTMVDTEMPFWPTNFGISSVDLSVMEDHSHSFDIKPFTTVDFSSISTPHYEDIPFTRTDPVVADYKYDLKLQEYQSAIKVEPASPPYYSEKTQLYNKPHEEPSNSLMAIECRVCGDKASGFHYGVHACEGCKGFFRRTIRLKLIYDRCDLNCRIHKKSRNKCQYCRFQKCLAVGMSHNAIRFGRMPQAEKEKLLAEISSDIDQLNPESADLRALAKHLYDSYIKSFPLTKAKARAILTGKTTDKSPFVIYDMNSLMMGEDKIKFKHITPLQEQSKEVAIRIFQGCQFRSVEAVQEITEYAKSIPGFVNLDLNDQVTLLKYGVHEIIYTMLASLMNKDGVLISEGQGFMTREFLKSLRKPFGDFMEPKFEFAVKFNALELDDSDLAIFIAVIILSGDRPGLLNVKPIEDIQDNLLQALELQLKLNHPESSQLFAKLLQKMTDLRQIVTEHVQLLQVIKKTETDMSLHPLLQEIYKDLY
# In short: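 Liver-derived HepG2 cells expressing an exogenous NR-Gal4 chimera alongside GAL4-UAS reporter genes; 24 h exposure. Fluorescence of reporter RT-PCR products, separated by capillary electrophoresis, gives mRNA induction relative to DMSO.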
# [6] = molecular target: Nuclear receptor subfamily 1 group I member 2 (Homo sapiens) (UniProt O75469); assay: ATG_PXR_TRANS: Attagene TRANS-FACTORIAL HepG2 Assay for human Pregnane X Receptor (PXR) (AID 2283008)
# Sequence of Nuclear receptor subfamily 1 group I member 2 (Homo sapiens) (O75469 whole entry, looked up, the tested form may be a part): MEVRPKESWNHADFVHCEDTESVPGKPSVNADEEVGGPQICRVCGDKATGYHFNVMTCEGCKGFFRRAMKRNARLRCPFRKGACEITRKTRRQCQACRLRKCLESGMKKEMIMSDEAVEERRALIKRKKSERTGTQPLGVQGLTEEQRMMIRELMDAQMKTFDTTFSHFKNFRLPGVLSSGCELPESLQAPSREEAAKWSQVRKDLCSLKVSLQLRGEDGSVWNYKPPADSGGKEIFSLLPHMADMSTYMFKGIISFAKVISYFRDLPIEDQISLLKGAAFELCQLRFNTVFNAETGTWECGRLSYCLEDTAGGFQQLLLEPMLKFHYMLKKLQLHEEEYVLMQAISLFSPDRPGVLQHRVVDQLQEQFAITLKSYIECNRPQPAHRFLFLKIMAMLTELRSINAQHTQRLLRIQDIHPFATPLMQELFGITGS
# In short: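 Fluorescence intensity of FAM-labelled, HpaI-digested reporter amplicons, separated by capillary electrophoresis, quantifies induction. HepG2 cells with PXR-Gal4 trans-reporter system were exposed 24 h; DMSO defines baseline.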
# [7] = molecular target: human Retinoic Acid Receptor gamma (RARg), RARG (gene 5916) (UniProt P13631); assay: ATG_RARg_TRANS: Attagene TRANS-FACTORIAL HepG2 Assay for human Retinoic Acid Receptor gamma (RARg) (AID 2283009)
# Sequence of human Retinoic Acid Receptor gamma (RARg), RARG (gene 5916) (P13631 whole entry, looked up, the tested form may be a part): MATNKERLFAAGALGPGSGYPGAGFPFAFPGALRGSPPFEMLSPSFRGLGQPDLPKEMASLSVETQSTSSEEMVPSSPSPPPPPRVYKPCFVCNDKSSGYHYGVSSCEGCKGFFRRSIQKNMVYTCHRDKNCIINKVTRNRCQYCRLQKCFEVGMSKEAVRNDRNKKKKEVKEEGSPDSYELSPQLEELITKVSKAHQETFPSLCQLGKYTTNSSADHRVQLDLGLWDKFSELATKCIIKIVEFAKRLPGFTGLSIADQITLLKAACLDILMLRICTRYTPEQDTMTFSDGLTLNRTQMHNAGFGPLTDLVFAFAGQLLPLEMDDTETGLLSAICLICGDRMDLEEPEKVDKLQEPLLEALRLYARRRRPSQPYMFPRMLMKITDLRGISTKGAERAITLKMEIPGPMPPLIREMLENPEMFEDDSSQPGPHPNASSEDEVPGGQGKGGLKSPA
# In short: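 HepG2 cells transiently transfected with multiplexed reporter units expressing chimeric RARg-GAL4 and GAL4-UAS-driven reporters; 24 h compound exposure. Reporter mRNA quantified by RT-PCR with fluorescent labelling and capillary electrophoresis; gain-of-signal fitted relative to DMSO baseline.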
# [8] = molecular target: Retinoic acid receptor RXR-alpha (Homo sapiens) (UniProt P19793); assay: ATG_RXRa_TRANS: Attagene TRANS-FACTORIAL HepG2 Assay for human Retinoid X Receptor alpha (RXRa) (AID 2283012)
# Sequence of Retinoic acid receptor RXR-alpha (Homo sapiens) (P19793 whole entry, looked up, the tested form may be a part): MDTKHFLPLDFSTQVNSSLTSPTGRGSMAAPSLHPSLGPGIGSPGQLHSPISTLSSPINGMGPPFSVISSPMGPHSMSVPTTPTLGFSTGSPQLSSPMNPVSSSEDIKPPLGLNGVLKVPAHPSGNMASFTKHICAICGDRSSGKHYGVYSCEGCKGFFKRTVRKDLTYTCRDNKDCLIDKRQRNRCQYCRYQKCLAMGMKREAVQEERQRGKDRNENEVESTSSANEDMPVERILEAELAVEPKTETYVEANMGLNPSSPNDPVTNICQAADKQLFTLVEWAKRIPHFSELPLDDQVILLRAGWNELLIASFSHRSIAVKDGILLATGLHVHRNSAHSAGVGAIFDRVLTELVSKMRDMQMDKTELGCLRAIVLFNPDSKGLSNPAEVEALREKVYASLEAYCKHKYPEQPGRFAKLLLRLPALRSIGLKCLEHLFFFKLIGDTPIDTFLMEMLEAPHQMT
# In short: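 HepG2 cells transiently transfected with multiplexed GAL4-UAS reporter units and chimeric NR-GAL4 fusions, dosed 24 h. Reporter mRNA measured by RT-PCR, FAM labelling, HpaI digestion and capillary electrophoresis; gain-of-signal fitted relative to DMSO baseline.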
# [9] = molecular target: human RAR-related Orphan Receptor beta (RORb), RORB (gene 6096) (UniProt Q92753); assay: ATG_RORb_TRANS: Attagene TRANS-FACTORIAL HepG2 Assay for human RAR-related Orphan Receptor beta (RORb) (AID 2283010)
# Sequence of human RAR-related Orphan Receptor beta (RORb), RORB (gene 6096) (Q92753 whole entry, looked up, the tested form may be a part): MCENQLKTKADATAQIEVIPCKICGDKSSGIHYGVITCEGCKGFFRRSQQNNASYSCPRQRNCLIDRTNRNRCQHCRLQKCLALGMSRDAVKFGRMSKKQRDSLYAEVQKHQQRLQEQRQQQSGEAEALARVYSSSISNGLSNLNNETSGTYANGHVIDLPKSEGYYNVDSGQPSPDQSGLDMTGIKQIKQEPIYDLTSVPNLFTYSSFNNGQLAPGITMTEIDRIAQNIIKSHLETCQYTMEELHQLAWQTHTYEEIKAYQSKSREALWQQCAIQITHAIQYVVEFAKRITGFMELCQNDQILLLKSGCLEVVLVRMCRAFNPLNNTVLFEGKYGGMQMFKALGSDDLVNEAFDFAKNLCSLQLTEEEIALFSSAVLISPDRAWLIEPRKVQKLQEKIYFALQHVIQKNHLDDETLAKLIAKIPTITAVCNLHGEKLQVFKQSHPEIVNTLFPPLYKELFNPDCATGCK
# In short: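 HepG2 cells were transiently transfected with multiplexed GAL4-UAS reporter units expressing chimeric nuclear receptor–GAL4 proteins, then dosed for 24 h. Reporter mRNA was quantified by RT-PCR with fluorescent labelling and capillary electrophoresis; gain of signal was fitted relative to DMSO.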
# [10] = molecular target: human RAR-related Orphan Receptor gamma (RORg), RORC (gene 6097) (UniProt P51449); assay: ATG_RORg_TRANS: Attagene TRANS-FACTORIAL HepG2 Assay for human RAR-related Orphan Receptor gamma (RORg) (AID 2283011)
# Sequence of human RAR-related Orphan Receptor gamma (RORg), RORC (gene 6097) (P51449 whole entry, looked up, the tested form may be a part): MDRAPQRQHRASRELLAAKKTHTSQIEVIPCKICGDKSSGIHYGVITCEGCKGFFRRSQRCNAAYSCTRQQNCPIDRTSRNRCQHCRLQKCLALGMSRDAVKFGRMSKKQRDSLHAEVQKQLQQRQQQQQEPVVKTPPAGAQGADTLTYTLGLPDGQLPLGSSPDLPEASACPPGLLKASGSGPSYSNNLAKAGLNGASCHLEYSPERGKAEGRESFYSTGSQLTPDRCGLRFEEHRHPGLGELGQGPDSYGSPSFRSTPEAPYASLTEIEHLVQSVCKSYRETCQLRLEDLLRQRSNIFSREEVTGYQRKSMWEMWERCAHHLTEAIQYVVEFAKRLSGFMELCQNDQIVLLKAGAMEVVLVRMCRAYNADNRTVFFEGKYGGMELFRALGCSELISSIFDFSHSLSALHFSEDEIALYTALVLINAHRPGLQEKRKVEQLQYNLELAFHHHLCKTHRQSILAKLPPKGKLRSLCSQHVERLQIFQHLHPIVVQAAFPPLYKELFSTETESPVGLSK
# In short: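 Transient MRTU transfection of HepG2 (TRANS format, exogenous NR-Gal4 chimera). 24 h dosing. Total RNA → oligo(dT) RT → PCR → 6-FAM labelling → HpaI cut → CE. Gain vs DMSO.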
smiles,measurement,setting,value
CC(C)(C)c1cc(/C=C2\SC(N)=NC2=O)cc(C(C)(C)C)c1O,outcome,[1],inactive
same,AC50,[2],31.7 µM (active)
same,outcome,[3],inactive
same,AC50,[4],13.4 µM (active)
same,AC50,[5],6.79 µM (active)
same,AC50,[6],4.17 µM (active)
same,outcome,[7],inactive
same,outcome,[8],inactive
O=C1CCC(C2CCCCC2)CC1,outcome,[1],inactive
same,outcome,[2],inactive
same,outcome,[3],inactive
same,outcome,[4],inactive
same,AC50,[5],27.6 µM (active) [middle of 4 runs]
same,outcome,[9],inactive
same,outcome,[10],inactive
same,outcome,[8],inactive
CC[C@@H]1C[C@H](N(Cc2cc(C(F)(F)F)cc(C(F)(F)F)c2)C(C)=O)c2cc(C(F)(F)F)ccc2N1C(=O)OC(C)C,outcome,[1],inactive
same,outcome,[2],inactive
same,AC50,[3],1.1 µM (active)
same,outcome,[4],inactive
same,outcome,[5],inactive
same,AC50,[6],0.118 µM (active)
same,outcome,[7],inactive
same,outcome,[8],inactive
NCc1cccc(C2CCN(C(=O)c3ccc(C#Cc4ccccc4F)o3)CC2)c1,outcome,[1],inactive
same,AC50,[2],30.1 µM (active)
same,AC50,[4],8.67 µM (active)
same,AC50,[5],1.33 µM (active)
same,AC50,[6],8.45 µM (active)
same,outcome,[10],inactive
same,outcome,[8],inactive
Cc1c2ccccc2c(C)c2c1ccc1ccccc12,AC50,[1],100 µM (active)
same,outcome,[2],inactive
same,outcome,[3],inactive
same,AC50,[4],10.4 µM (active)
same,AC50,[5],24.1 µM (active)
same,AC50,[6],2.57 µM (active)
same,outcome,[7],inactive
Clc1ccccc1C(c1ccccc1)(c1ccccc1)n1ccnc1,AC50,[2],31.5 µM (active)
same,AC50,[4],13.7 µM (active)
same,AC50,[6],0.24 µM (active)
same,outcome,[8],inactive
COc1cccc([C@H](O)C2CCN(CCc3ccc(F)cc3)CC2)c1OC,outcome,[1],inactive
same,outcome,[2],inactive
same,outcome,[4],inactive
same,outcome,[6],inactive
same,outcome,[7],inactive
same,outcome,[8],inactive
CC1(C)NC(=O)N(c2ccc([N+](=O)[O-])c(C(F)(F)F)c2)C1=O,outcome,[2],inactive
same,outcome,[4],inactive
same,outcome,[5],inactive
same,outcome,[7],inactive
same,outcome,[8],inactive
CC(O)CC(C)(C)O (stereo not given),outcome,[2],inactive
same,outcome,[3],inactive
same,outcome,[4],inactive
same,outcome,[5],inactive
same,outcome,[6],inactive
same,outcome,[7],inactive
same,outcome,[9],inactive
same,outcome,[10],inactive
same,outcome,[8],inactive
COc1ccc2cc(S(=O)(=O)N[C@H](CC(=O)N[C@H](Cc3ccc(CN4[C@H](C)CCC[C@@H]4C)cc3)C(=O)N(C)C(C)C)c3ccc4c(c3)OCO4)ccc2c1,outcome,[2],inactive
same,AC50,[4],22 µM (active)
same,outcome,[5],inactive
same,outcome,[6],inactive
same,outcome,[8],inactive
COCC(C)OCC(C)OCC(C)O (stereo not given),outcome,[1],inactive
same,outcome,[2],inactive
same,outcome,[4],inactive
same,outcome,[6],inactive
NC(=O)c1nc(-c2cccc(-c3cc(F)ccc3OCC(F)(F)C(F)(F)F)c2)n[nH]1,outcome,[1],inactive
same,AC50,[4],32.4 µM (active)
same,AC50,[5],13 µM (active)
same,AC50,[6],8.71 µM (active)
same,outcome,[8],inactive
CCOC(=O)O[C@H](C)OC(=O)c1ccc2c(c1)cc(C(=O)NC1CCN(C(C)C)CC1)n2Cc1cc(-c2ccc(Cl)s2)on1,AC50,[2],8.99 µM (active)
same,AC50,[4],1.77 µM (active)
same,outcome,[5],inactive
same,outcome,[6],inactive
Cc1ccc2oc(CN(Cc3ccccc3)C(=O)Nc3c(F)cc(F)cc3F)c(-c3ccc(Cl)cc3)c2c1,outcome,[2],inactive
same,outcome,[3],inactive
same,AC50,[4],7.43 µM (active)
same,outcome,[5],inactive
same,AC50,[6],1.24 µM (active)
same,outcome,[8],inactive
O=C(O)c1ccccc1C(=O)OCc1ccccc1,outcome,[2],inactive
same,outcome,[3],inactive
same,outcome,[4],inactive
same,outcome,[5],inactive
same,outcome,[6],inactive
same,outcome,[10],inactive
same,outcome,[8],inactive
Oc1ccccc1,outcome,[2],inactive
same,outcome,[3],inactive
same,outcome,[4],inactive
same,outcome,[5],inactive
same,outcome,[6],inactive
same,outcome,[10],inactive
same,outcome,[8],inactive
CN1C(=O)N(c2ccccc2Br)Cc2cnc(Nc3ccc4c(c3)OCC(CO)O4)nc21 (stereo not given),AC50,[2],28.1 µM (active)
same,AC50,[4],2.28 µM (active)
same,outcome,[5],inactive
same,outcome,[6],inactive
O=C(O)Cc1cc(I)c(Oc2ccc(O)c(I)c2)c(I)c1,outcome,[1],inactive
same,outcome,[2],inactive
same,AC50,[4],9.41 µM (active)
same,AC50,[6],19.4 µM (active)
same,outcome,[6],inactive
same,outcome,[10],inactive
same,outcome,[8],inactive
c1ccc2ccccc2c1,outcome,[2],inactive
same,outcome,[4],inactive
same,outcome,[6],inactive
same,outcome,[9],inactive
same,outcome,[10],inactive
same,outcome,[8],inactive
O=C1O[C@H]([C@@H](O)CO)C(O)=C1O,outcome,[1],inactive
same,outcome,[2],inactive
same,outcome,[4],inactive
same,outcome,[5],inactive
same,outcome,[10],inactive
same,AC50,[8],26.6 µM (active)
same,outcome,[8],inactive

# Source: PubChem BioAssay (EPA / NIEHS)
